High-throughput results (PubChem)
Shown is part of a subset that was picked to be rich in hits.
Dicer inh: inhibitors of Dicer pre-microRNA processing, primary screen, biochemical, cat-ELCCA, chemiluminescence; 47,000 tested, 6% active; cat-ELCCA pre-miR-21 Dicer processing; stronger effect = higher value; AID 1347074, 2019; z-score at 25 µM; in the data active = z-score above about 3, passing the limit was not always enough;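 also: plate controls were vehicle for no effect and no enzyme for full effect; higher signal means more uncleaved substrate so more Dicer inhibition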
An asterisk follows results filed as active.

For CC(CC(=O)O)CC(=O)Nc1nncs1 (configuration not stated) the results were Dicer inh -2.2.
`NN=C1c2cc([N+](=O)[O-])ccc2-c2ccc([N+](=O)[O-])cc21` gave Dicer inh -0.66.
Screening Oc1c(C(c2ccncc2)N2CCOCC2)cc(Cl)c2cccnc12 (configuration not stated) returned Dicer inh -0.74.
COc1ccc(/C=C2\Cc3ccccc3C2=O)cc1O was read as Dicer inh 8.
CCOC(=O)CCC(=O)c1c(C)oc2ccc(OC)cc12 was read as Dicer inh 3.1*.
`O=c1oc(-c2ccc(Cl)cc2)nc2ccccc12` gave Dicer inh 0.2.
Screening O=C1c2ccccc2C(=O)C1(c1ccccc1)[N+](=O)[O-] returned Dicer inh 3.1*.
For CCN1C(=O)C2(/C(=C(/O)c3ccc(OC)c(C)c3)C(=O)C(=O)N2CCN(C)C)c2ccccc21 (configuration not stated) the results were Dicer inh -4.
COc1cccc(C2Nc3ccc(C)cc3-c3cc(C)nn32)c1O (configuration not stated) was read as Dicer inh 3*.
For c1cn(CCCNc2ncnc3ccsc23)cn1 the results were Dicer inh -1.4.
Screening Cc1ccc(-c2nc3c4c5c(sc4ncn3n2)C(C)(C)NC(C)(C)C5)cc1 returned Dicer inh 1.5.
O=C(NC(=S)NNc1ncc(C(F)(F)F)cc1Cl)c1ccccc1 was read as Dicer inh -2.2.
`Cc1ccccc1-c1nc(C2CCCCC2)no1` gave Dicer inh 1.7.
Screening CC1CCN(C(=O)c2nn3c(c2Cl)NC(c2ccco2)CC3C(F)(F)F)CC1 (configuration not stated) returned Dicer inh 4*.
For O=C(c1ccc(Cl)cc1)N1CCSC1=S the results were Dicer inh -1.4.
For CC1=C(C)CC2C(=O)N(c3ccc(Oc4ccc(Cl)cc4)cc3)C(=O)C2C1 (configuration not stated) the results were Dicer inh 3.3*.
For FC(F)(F)c1cnc(N2CCN(Cc3c[nH]c4ccccc34)CC2)c(Cl)c1 the results were Dicer inh -1.6.
COc1cc(C2CC(=O)Nc3nc(N)[nH]c(=O)c32)ccc1OCc1ccc(Cl)cc1 (configuration not stated) was read as Dicer inh -0.79.
`CCc1ccc(S(=O)(=O)N2CCN(Cc3ccc4c(c3)OCO4)CC2)cc1` gave Dicer inh -3.5.
For Cc1cc2nc(-c3cccc(N)c3C)oc2cc1C the results were Dicer inh 3*.
For Cc1ccc(-c2csc3nnc(SCC(=O)Nc4nsc(-c5ccccc5)n4)n23)cc1 the results were Dicer inh 4.6*.
Screening Cc1csc(-c2nc(-c3ccc(C(C)(C)C)cc3)no2)c1 returned Dicer inh -1.8.
For COc1cc(C2/C(=C(/O)c3ccc(C)cc3)C(=O)C(=O)N2CC(C)O)ccc1O (configuration not stated) the results were Dicer inh -1.2.
`COc1ccc(C2CC(=O)C3=C(C2)NC(C)=C(C(=O)OC(C)C)C3c2ccc(N(C)C)cc2)cc1` (configuration not stated) gave Dicer inh 3.8*.
Screening COC(=O)c1nc2c(C)cccn2c1F returned Dicer inh 3.1*.
`COc1ccc2nc(NC(=O)Nc3ccc(Cl)cc3)sc2c1` gave Dicer inh 2.7.
`CC(C)(O)C#Cc1ccc(/C=N/Nc2ccc(I)cc2)cc1` gave Dicer inh -0.48.
`Cn1c(=O)c(-c2ccccc2)c(O)c2ccccc21` gave Dicer inh -0.8.
COc1ccc(-c2nnc3n2-c2ccccc2OC3)cc1 was read as Dicer inh -2.1.
For COc1ccccc1CN1CCN(Cc2ccc3c(c2)OCO3)CC1 the results were Dicer inh 4.2*.
Cc1[nH]c(=S)[nH]c(=O)c1Oc1ccccc1 was read as Dicer inh 0.14.
CC1=C(C#N)C(c2ccc(Br)cc2)C2=C(CCCC2=O)N1 (configuration not stated) was read as Dicer inh -0.58.
For COC(=O)c1sc(SC)c2c1CC(C)(C)C/C2=N/O the results were Dicer inh -0.85.
`CCOc1cccc(C2c3c(oc4ccc(F)cc4c3=O)C(=O)N2Cc2ccc3c(c2)OCO3)c1` (configuration not stated) gave Dicer inh 0.22.
Screening Cc1cc(C)c2c(N)c(C(=O)NCc3ccco3)sc2n1 returned Dicer inh -1.8.
`Cc1nc(-c2ccc(S(=O)(=O)NCCCN)s2)cs1` gave Dicer inh -0.56.
O=C(CSc1nnc(SCC(=O)c2ccccc2)s1)c1ccccc1 was read as Dicer inh -0.49.
`O=C(NCC1CC1)Nc1sccc1-n1cccc1` gave Dicer inh -3.
Screening Cn1c(=O)c2c(nc(NCCc3ccc(O)cc3)n2C)n(C)c1=O returned Dicer inh -1.2.
O=C(c1cccs1)N1CCN(CCN2C(=O)c3cccc4cccc(c34)C2=O)CC1 was read as Dicer inh 0.18.
`CC(C)n1cc(/C(N)=N/OC(=O)c2ccccc2Cl)c(=O)n(Cc2ccccc2)c1=O` gave Dicer inh 0.85.
Nc1c(C(=O)Nc2cc(F)ccc2F)sc2nc(-c3cccs3)ccc12 was read as Dicer inh -0.03.
For COc1ccc2oc(C(=O)c3ccc(Cl)cc3)c(N)c2c1 the results were Dicer inh 10.
COC(=O)/C=C1\SC(=Nc2ccc(C)c(C)c2)N(c2ccc(C)c(C)c2)C1=O was read as Dicer inh -1.8.
N#CC(C(=O)c1ccccc1)=C1SCCCS1 was read as Dicer inh 1.7.
For O=C(c1nc2nc(-c3ccccc3)cc(C(F)(F)F)n2n1)N1CCOCC1 the results were Dicer inh -0.57.
`Cc1cccc(N=Nc2c(O)ccc3ccccc23)c1` gave Dicer inh 2.2.
For Cc1ccc(S(=O)(=O)N(C(=O)c2cccnc2)c2ccc3oc(=O)sc3c2)c(C)c1 the results were Dicer inh 8.4*.
For Cc1cc(CN2C(=O)c3ccccc3S2(=O)=O)no1 the results were Dicer inh -1.3.
For O=C(NCC1CCCO1)C1CC(c2cccc(Br)c2)=NO1 (configuration not stated) the results were Dicer inh -0.95.
`Cc1cc2c(cc1C)CSC(C)(c1ccc([N+](=O)[O-])cc1)SC2` gave Dicer inh 0.1.
`CCOc1ccccc1Oc1coc2cc(O)ccc2c1=O` gave Dicer inh 3.3*.
Cc1nn(-c2cc(Cl)ccc2Cl)c(N)c1-c1nc(C(C)(C)C)cs1 was read as Dicer inh -2.
`CC(C)c1nnc(NC(=O)Cn2c(=O)oc3ccccc32)s1` gave Dicer inh 0.6.
Screening C=C(C)c1cccc(C(C)(C)NC(=O)NCCc2ccccc2)c1 returned Dicer inh 1.2.
`CCc1ccc2[nH]c3sc(C)nc3c2c1` gave Dicer inh -1.4.
For CCN(CC)CCNc1nc2c(c(=O)n(C)c(=O)n2C)n1Cc1ccc(F)cc1 the results were Dicer inh 3.3*.
For CC1CCc2c(sc3ncn4cnnc4c23)C1 (configuration not stated) the results were Dicer inh -0.73.
